{"source": "PubChem BioAssay AID1159524", "about": "(National Center for Advancing Translational Sciences (NCATS), 2015)", "note": "About 5,100 (1.2%) of roughly 410,000 compounds were called active. Another 8% or so got no clear call; they are omitted. The sample holds actives, similar compounds and a random draw of the others, so the mix is not that of the screen. Values without a mark were called inactive. Calls follow the shape of the full dose curve; tested in HEK293T cells. % is scaled to controls: 0 for no effect and ±100 for the full control effect; potency is read from the fitted curve at half-maximal effect."}
{"experiment": "High Throughput Screening for Foot and Mouth Disease Virus Antivirals; also: read-out not given here; nearly all actives have a fitted effect of over 45% in size", "conditions": "FMDV antiviral cell-based qHTS; series mostly up to 57.9 µM; activity change, negative = inhibition: at the top concentration"}
{"molecule": "COc1ccccc1CNc1ncnc2ccc(-c3c(C)noc3C)cc12", "activity change, negative = inhibition": "7.35%"}
{"molecule": "COc1ccc(-c2csc3nc(-c4ccccc4F)oc(=O)c23)cc1OC", "Potency": "20 µM (active)"}
{"molecule": "COCCCNC(=O)c1ccc(-c2c(C)noc2C)c2ccoc12", "activity change, negative = inhibition": "27.2%"}
{"molecule": "COc1ccc(NC(=O)Cn2c(=O)n(Cc3ccc(C(=O)NCc4ccccc4Cl)cc3)c(=O)c3ccccc32)cc1", "activity change, negative = inhibition": "10.6%"}
{"molecule": "COc1ccc(C(=O)NC2CCCc3c2cnn3-c2cccc(C)c2C)c(OC)n1", "note": "(stereo not given)", "Potency": "17.8 µM (active)"}
{"molecule": "COc1ccc(OCc2ccc(-c3nc(C#N)c(N4CCN(c5ccccc5)CC4)o3)o2)cc1", "activity change, negative = inhibition": "-19.7%"}
{"molecule": "CC(C)c1ccc(NC(=O)c2cc(S(=O)(=O)N3CCc4ccccc4C3)ccc2F)cc1", "activity change, negative = inhibition": "1.11%"}
{"molecule": "COc1ccc(-c2csc3ncnc(Oc4ccc5c(C)cc(=O)oc5c4)c23)cc1", "activity change, negative = inhibition": "-19.5%"}
{"molecule": "COc1cccc(CNc2nccn(-c3ccc(OC)c(OC)c3)c2=O)c1", "activity change, negative = inhibition": "-12.6%"}
{"molecule": "NS(=O)(=O)c1ccc(CCNC(=O)c2ccc(Cl)c(S(=O)(=O)N3CCCCCC3)c2)cc1", "Potency": "14.1 µM (active)"}
{"molecule": "O=C(O)c1c(CNCc2cccc(F)c2)c2ccccc2n1Cc1ccccc1", "activity change, negative = inhibition": "25%"}
{"molecule": "FC(F)(F)c1ccccc1-c1cc(NCc2ccccc2)ncn1", "activity change, negative = inhibition": "-9%"}
{"molecule": "Cc1ccc(OCCSc2nc3ccc(NC(=O)COc4ccc(C)cc4)cc3s2)cc1", "activity change, negative = inhibition": "-5.33%"}
{"molecule": "Cc1cc(C)cc(-n2c(SCC(=O)NCC3CCCO3)nc3c([nH]c4ccccc43)c2=O)c1", "note": "(stereo not given)", "activity change, negative = inhibition": "0.888%"}
{"molecule": "COc1cc(=O)n2c(c1C(=O)NC(C)c1ccco1)CCN(C(=O)c1cn3ccc(C)cc3n1)CC2", "note": "(stereo not given)", "activity change, negative = inhibition": "12.5%"}
{"molecule": "CCCCC/C=C\\C/C=C\\CCCCCCCCCC(=O)O", "activity change, negative = inhibition": "-17.4% [at 6.7 µM]"}
{"molecule": "CC1Oc2ccccc2N(Cc2cccnc2)C1=O", "note": "(stereo not given)", "activity change, negative = inhibition": "6.82%"}
{"molecule": "Cc1ccc(-c2cn3cc([N+](=O)[O-])ccc3n2)cc1", "Potency": "11.2 µM (active)"}
{"molecule": "O=C(COc1ccc2ccc(=O)oc2c1)NCC(O)c1ccccc1", "note": "(stereo not given)", "activity change, negative = inhibition": "-9.08%"}
{"molecule": "COC1[C@H](OC(N)=O)C(O)[C@H](Oc2ccc3c(O)c(NC(=O)c4ccc(O)c(CC=C(C)C)c4)c(=O)oc3c2C)OC1(C)C", "note": "(stereo not given in full)", "activity change, negative = inhibition": "23.6%"}
{"molecule": "COc1ccccc1N1CCN(C2C(=O)c3ccccc3N2C(C)=O)CC1", "note": "(stereo not given)", "activity change, negative = inhibition": "-8.94%"}
{"molecule": "CNc1ccc(-c2nc(-c3ccccc3C)no2)cc1[N+](=O)[O-]", "activity change, negative = inhibition": "67.5%"}
{"molecule": "CC1CCN(C(=O)Cn2c(=O)n(-c3ccc(Cl)cc3)c(=O)c3c4c(sc32)CCC4)CC1", "activity change, negative = inhibition": "-13.5%"}
{"molecule": "Cc1cccc(-n2c(SCC(N)=O)nc3c(oc4ccccc43)c2=O)c1", "activity change, negative = inhibition": "0%"}
{"molecule": "COc1ccc(-c2nc3sc(CCNC(=O)C(C)(C)C)c(C)n3n2)cc1", "activity change, negative = inhibition": "-39.9%"}
{"molecule": "COc1ccc2[nH]cc(CCNc3ncnc4ccc(-c5ccccc5CN(C)C)cc34)c2c1", "activity change, negative = inhibition": "-2.17%"}
{"molecule": "COc1cccc(C(=O)NC(=O)Nc2nc(C)cc(C(F)(F)F)n2)c1", "activity change, negative = inhibition": "-4.85%"}
{"molecule": "Cc1ccc(NC(=O)N2CCC(C(=O)NCc3ccc(F)cc3)CC2)cc1", "Potency": "7.08 µM (active)"}
{"molecule": "O=c1cnc2cnc(Nc3ccccc3)nc2n1Cc1ccc(F)cc1", "activity change, negative = inhibition": "-18.2%"}
{"molecule": "CCOc1ccccc1-n1c(SCC(=O)NCc2ccco2)nnc1-c1ccncc1", "activity change, negative = inhibition": "33%"}
{"molecule": "COc1cccc(Cn2c(=O)cnc3cncnc32)c1", "activity change, negative = inhibition": "-1.66%"}
{"molecule": "COC1=C[C@]23CCCN2CCc2cc4c(cc2[C@@H]3[C@@H]1O)OCO4", "activity change, negative = inhibition": "-12.3%"}
{"molecule": "O=S(=O)(c1cccc(-c2nnc3n2CCCCC3)c1)N1CCOCC1", "activity change, negative = inhibition": "30.2%"}
{"molecule": "Cn1c(=O)c([N+](=O)[O-])c(Oc2ccccc2)c2ccccc21", "Potency": "28.2 µM (active)"}
{"molecule": "Cc1occc1C(=O)Nc1cccc(S(=O)(=O)N2CCOCC2)c1", "activity change, negative = inhibition": "15.8%"}
{"molecule": "Cc1nnnn1/C(=C\\c1ccccc1)C(=O)OCC(=O)N1CC2(C)CC1CC(C)(C)C2", "note": "(stereo not given)", "Potency": "31.6 µM (active)"}
{"molecule": "O=C(CCl)N(Cc1cccc([N+](=O)[O-])c1)c1cccc(Cl)c1", "Potency": "28.2 µM (active)"}
{"molecule": "Cc1ccc(-c2nnc(SCc3ccccc3C)o2)cc1", "activity change, negative = inhibition": "66.9%"}
{"molecule": "Cc1ccc(Cl)c(OCC(=O)N(C)CC(=O)Nc2ccc(N3CCOCC3)cc2)c1", "activity change, negative = inhibition": "-9.29%"}
{"molecule": "Cc1ccc(S(=O)(=O)N2CCOCC2)cc1NC(=O)c1ccncc1", "activity change, negative = inhibition": "-18.2%"}
{"molecule": "COc1ccc(CCNC(=O)C2CCCN2C(=O)Nc2ccccc2)cc1OC", "note": "(stereo not given)", "activity change, negative = inhibition": "-5.27%"}
{"molecule": "CCCCn1c(SCC(=O)N2CCCC2=O)nc2cc(S(N)(=O)=O)ccc21", "activity change, negative = inhibition": "-13%"}
{"molecule": "O=C(Nc1ccc2nc(SCCOc3ccccc3Cl)sc2c1)c1ccco1", "activity change, negative = inhibition": "-20.6%"}
{"molecule": "Cc1cc(C)n2nc(C(=O)Nc3cccc(S(=O)(=O)N4CCOCC4)c3)nc2n1", "activity change, negative = inhibition": "-6.23%"}
{"molecule": "O=C(CSc1oc(-c2ccc(F)cc2)nc1S(=O)(=O)c1ccc(Br)cc1)NC1CCCCC1", "activity change, negative = inhibition": "-1.69%"}
{"molecule": "CCOc1ccc(N(Cc2ccccc2)C(=O)c2nc(S(C)(=O)=O)ncc2Cl)cc1", "Potency": "15.8 µM (active)"}
{"molecule": "COc1ccccc1-c1ccnc(-n2ncc(C(=O)NCCCN3CCOCC3)c2C)n1", "activity change, negative = inhibition": "-20.6%"}
{"molecule": "Cn1c(=O)c2c(nc(NCCc3ccccc3)n2Cc2ccccc2)n(C)c1=O", "Potency": "14.1 µM (active)"}
{"molecule": "CCc1cc2c(SCC(=O)Nc3ncc(Cl)c(C)c3Cl)ncnc2s1", "activity change, negative = inhibition": "-10.6%"}
{"molecule": "Cc1cccc(NC(=O)CSc2nc3c([nH]c4ccccc43)c(=O)n2-c2cc(C)cc(C)c2)c1", "activity change, negative = inhibition": "0%"}
